Only some compounds are listed: those with a hit (about 6.9% of all), similar ones and a draw of the others.
L3MBTL1 block – qHTS Assay for the Inhibitors of L3MBTL1. Potency, µM (highest dose often 57.1 µM), inactives show at the highest dose activity, negative = inhibition, actives largely listed as inhibitors. AlphaScreen L3MBTL1–H3K9me1 peptide binding. AID 485360, 2010. Lethal(3)malignant brain tumor-like protein 1 (Homo sapiens), Q9Y468. 230,000 compounds, 0.66% hits; also: % is scaled to controls: 0 for no effect and ±100 for the full control effect; nearly all actives have a fitted effect of over 60% in size
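First, the protein-peptide complex forms for 30 min at room temperature (L3MBTL1 50 nM, biotinylated H3K9me1 peptide 75 nM). Next, compounds are pin-transferred and incubated 30 min. Finally, AlphaScreen beads are added and read after 30 min.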
JMJD2A Tudor – qHTS Assay for Inhibitors of JMJD2A-Tudor Domain; Lysine-specific demethylase 4A (Homo sapiens), O75164; AlphaScreen JMJD2A-Tudor / H3K4me3 peptide binding; Potency, µM (highest dose often 114 µM), inactives show top-dose activity change, negative = inhibition, actives largely listed as inhibitors; 390,000 compounds, 4.4% hits; also: % is scaled to controls: 0 for no effect and ±100 for the full control effect; nearly all actives have a fitted effect of over 50% in size
BAZ2B inh – qHTS Assay for Inhibitors of BAZ2B | Bromodomain adjacent to zinc finger domain protein 2B (Homo sapiens), Q9UIF8 | AlphaScreen BAZ2B-H3K14Ac peptide displacement | Potency, µM (doses to about 114 µM), inactives show at the highest dose activity change, negative = inhibition, usual class: inhibitors | 360,000 compounds, 4.4% hits | AID 504333, 2011; also: % is scaled to controls: 0 for no effect and ±100 for the full control effect; nearly all actives have a fitted effect of over 60% in size
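In this displacement format the biotinylated H3(5-23) peptide acetylated at Lys14 serves as ligand at 50 nM, with BAZ2B at 50 nM in PBS pH 7.4 containing 0.01% Tween-20. Donor and acceptor beads are 10 ug/mL final.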
HP1b binding inh – HTS for Inhibitors of HP1-beta Chromodomain Interactions with Methylated Histone Tails; Chromobox protein homolog 1 (Homo sapiens), P83916; AlphaScreen HP1-beta / biotin-H3K9me3 peptide binding; Potency, µM (top dose mostly 114 µM), inactives show at the highest dose activity change, negative = inhibition, actives largely listed as inhibitors; 390,000 compounds, 0.56% hits; AID 540317, 2011; also: nearly all actives have a fitted effect of over 70% in size
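Compound inhibition of the preformed complex between 50 nM HP1-beta and 50 nM biotinylated H3K9me3 peptide was read by AlphaScreen. Buffer was PBS pH 7.4 with 0.01% Tween-20. Incubations ran 30 min at room temperature, with 10 ug/mL donor/acceptor beads.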
VDR inh – Inhibitors of the vitamin D receptor (VDR): qHTS. Vitamin D3 receptor (Homo sapiens), P11473. Potency, µM, without a hit: max response, negative = inhibition, most hits filed as inhibitors. VDR-SRC2-3 peptide fluorescence polarization, 2 h. AID 504847, 2011. 400,000 compounds, 0.93% hits; also: % is scaled to controls: 0 for no effect and ±100 for the full control effect
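Inhibition of the VDR/SRC2-3 peptide interaction is quantified by fluorescence polarization. Compounds (23 nl, pintool) incubate with the reagents for 2 hours at ambient room temperature.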
PLK1 PBD block – qHTS for Inhibitors of PLK1-PDB (polo-like kinase 1 - polo-box domain): Primary Screen; 360,000 compounds, 2.8% hits; Plk1 PBD binding of FITC phosphopeptide, fluorescence polarization; AID 720504, 2013; Potency, µM, inactives show max response, negative = inhibition, actives largely listed as inhibitors; also: series mostly up to about 57 µM; % is scaled to controls: 0 for no effect and ±100 for the full control effect; nearly all actives have a fitted effect of over 65% in size
Target sequence (P53350 whole entry, looked up, the tested form may be a part): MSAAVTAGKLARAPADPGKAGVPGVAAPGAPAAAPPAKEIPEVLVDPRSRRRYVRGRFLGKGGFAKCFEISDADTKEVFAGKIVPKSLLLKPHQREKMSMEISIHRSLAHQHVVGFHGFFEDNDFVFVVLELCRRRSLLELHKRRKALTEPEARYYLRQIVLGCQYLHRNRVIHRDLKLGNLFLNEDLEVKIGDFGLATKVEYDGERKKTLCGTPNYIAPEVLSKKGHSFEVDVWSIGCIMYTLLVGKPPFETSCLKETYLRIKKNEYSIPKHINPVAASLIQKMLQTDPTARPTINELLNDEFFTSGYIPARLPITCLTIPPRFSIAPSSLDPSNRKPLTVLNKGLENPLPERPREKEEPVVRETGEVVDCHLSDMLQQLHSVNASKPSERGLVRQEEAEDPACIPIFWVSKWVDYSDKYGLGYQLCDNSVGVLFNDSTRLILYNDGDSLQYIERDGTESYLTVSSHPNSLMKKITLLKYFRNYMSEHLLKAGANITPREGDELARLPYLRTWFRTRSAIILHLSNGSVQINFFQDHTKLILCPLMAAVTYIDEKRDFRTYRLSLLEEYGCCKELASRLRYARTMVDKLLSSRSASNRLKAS
Starred values were filed as active, the others as inactive; ? = inconclusive; nt = not tested or not shown; ! = not active in a repeat; [ ] = remark or other dose. Calls follow the shape of the dose curve; as a rule, active = well fitted curve in the direction sought with a large enough effect; inconclusive = small, poorly fitted or top-dose-only effect, or another doubt; inactive = no such curve, though single readings can be large; an effect the other way counts as inactive or inconclusive. Potency is read from the fitted curve at half-maximal effect.

SMILES	L3MBTL1 block	JMJD2A Tudor	BAZ2B inh	HP1b binding inh	VDR inh	PLK1 PBD block
O=C(Cc1nnc(-c2cc3ccccc3[nH]2)o1)Nc1cc(C(F)(F)F)ccc1Cl	nt	-31%	nt	nt	nt	nt
O=C(O)c1ccc2c(c1)C1C=CCC1C(c1cc3c(cc1Br)OCO3)N2 (stereo not drawn)	-16%	-29%	-34%	4%	?	?
COCCCNS(=O)(=O)c1ccc2c3c(cccc13)C(=O)S2	-5%	-20%	1%	30%	20%	-9%
COc1cccc(-c2nc(CCl)cs2)c1OC	-3%	50µM*	?	60%	-12%	-26%
CCOCCn1c(=O)c2c(nc3n2CC(C)CN3Cc2ccccc2)n(C)c1=O (stereo not drawn)	nt	?	?	-11%	-20%	30µM*
N#CCCN(C(=O)COC(=O)c1ccc2c(=O)n3c(nc2c1)CCC3)c1ccccc1	nt	14µM*	-6%	-8%	?	?
Cc1ccc(-n2c(CCc3nc4ccccc4[nH]3)n[nH]c2=S)cc1	0%	7.9µM*	-6%	-2%	-21%	-30%
O=C(O)/C=C\C(=O)Nc1ccc(N2CCN(c3ccc(F)cc3)CC2)cc1	?	?	?	?	11%	-7%
COc1ccc(N2CC(NC(=O)c3ccco3)CC2=O)cc1OC (stereo not drawn)	nt	-28%	-2%	-3%	1%	nt
CCOC(=O)CSc1nnc(Cc2ccccc2)n1Cc1ccco1	-5%	-24%	-7%	22%	-8%	-7%
COc1ccc(CN2CCN(c3ncnc4scc(-c5ccc(F)cc5)c34)CC2)cc1	nt	?	?	?	-3%	0%
O=C(COC(=O)C1CCCCC1)Nc1ccc(S(=O)(=O)N2CCOCC2)cc1	6%	-9%	-4%	26%	-2%	1%
CN1CCN(/N=C/c2ccc(-c3ccc([N+](=O)[O-])cc3Cl)o2)CC1	?	56µM*	28µM*	?	-8%	-1%
COc1cccc(C(C2C(=O)CC(C)(C)CC2=O)C2C(=O)CC(C)(C)CC2=O)c1	nt	-6%	-2%	61%	?	?
Cc1nn(C)c(-c2n[nH]c(=S)n2-c2ccccc2)c1Cl	8%	35µM*	3%	19%	-16%	-3%
COc1ccc(C(=O)N/N=C/c2cc3ccccc3[nH]c2=S)cc1	nt	3.2µM*	?	-5%	-2%	15µM*
CCc1nnc(NC(=O)C2CCCN(C(=O)c3ccoc3)C2)s1 (stereo not drawn)	nt	-16%	nt	34%	-20%	nt
O=C(OCC#CCSc1nnc(-c2cccc(F)c2)o1)c1ccc(F)cc1	nt	59%	nt	nt	nt	nt
COc1ccc(-n2nc3c(N4CCC(C(=O)NCC(C)c5ccccc5)CC4)nnc(C)c3c2C)cc1 (stereo not drawn)	nt	?	-12%	22%	?	6.7µM*
CCCCCCC(=O)N(O)C1CC(=O)N(c2ccc(C)cc2)C1=O (stereo not drawn)	nt	14µM*	3%	?	32µM*	27µM*
COc1ccccc1/C=C/CN1CCSCC1	-6%	6.3µM*	56µM*	?	-15%	-2%
COc1ccccc1N1CCN(C(=O)c2nc(-c3ccc(C)cc3)n3c2CCCCC3)CC1	nt	-30%	-19%	-1%	0%	nt
CCC(=O)Nc1ccc2c(c1)nc1n2CCN(C2CCCCC2)C1	9%	-31%	?	4%	-13%	?
COc1ccc(NC(=O)c2c(NCc3sccc3C)sc3c2CCCC3)c(OC)c1	nt	?	?	?	10%	nt
C[C@@H]1/C(=N/O)CC2C[C@@H]1C2(C)C	nt	nt	nt	nt	-17%	nt
SMILES	L3MBTL1 block	JMJD2A Tudor	BAZ2B inh	HP1b binding inh	VDR inh	PLK1 PBD block
CCN(CC)CCCOc1ccc(Cl)c(Cl)c1	3%	0.89µM*	?	-49%	-25%	-11%
O=CN1CCCN(Cc2nc(-c3cccc(Cl)c3)no2)CC1	6%	2%	7%	45%	3%	-1%
COc1ccc(NC(=O)c2sc3nc(-c4cc5ccc(OC)cc5oc4=O)[nH]c(=O)c3c2C)cc1	nt	-18%	-2%	14%	-6%	nt
O=C1NN(c2cccc(Br)c2)C(=O)/C1=C/c1ccc(-c2cc([N+](=O)[O-])ccc2O)o1	nt	?	2.2µM*	?	-16%	19µM*
COc1ccc(NC(=O)c2c(NC(=O)C(F)(F)F)sc3c2CCCCC3)cc1	nt	-34%	-37%	-7%	0%	nt
O=C(NCCc1ccccc1)c1cc2ncc(Br)cn2n1	nt	-25%	50µM*	31%	-9%	-6%
Cn1c(-n2cccc2)c(-c2c(-c3ccccc3)[nH]c3c2c(=O)[nH]c(=O)n3C)c(=O)[nH]c1=O	14µM*	-31%	79µM*	-7%	4%	nt
O=[N+]([O-])c1cccc(CN2CCC(Cc3ccccc3)CC2)c1	-8%	1.6µM*	50µM*	?	11%	-2%
CC(=NNC(=S)N1CCCCCC1)c1cccc2cccnc12	nt	20µM*	nt	50µM*	?	-18%
O=C1c2ccccc2C(=O)N1c1ccccc1O	nt	1%	nt	nt	nt	nt
COCCn1nnnc1C(c1ccc(Cl)cc1)N1CCN(C(=O)c2ccco2)CC1 (stereo not drawn)	nt	45µM*	-2%	42%	-21%	-25%
CCOc1ccc(C(=O)CC(NCc2cccs2)C(=O)O)cc1 (stereo not drawn)	-4%	89µM*	-26%	6%	25µM*	-28%
Cc1cc(C)n(CC(C)C(=O)O)n1 (stereo not drawn)	-2%	-13%	79µM*	8%	?	-13%
Cc1c(N=C(N)/N=C(\N)Nc2ccc(Br)cc2)c(=O)n(-c2ccccc2)n1C	8%	32µM*	14%	13%	16%	-1%
C=CCn1c(=O)c2c(nc(Br)n2Cc2ccccc2Cl)n(C)c1=O	0%	-7%[11.4 µM]	-3%[57.1 µM]	-11%	-4%	30µM*
CC(C)OCCCNC1=C(Cl)C(=O)c2ccccc2C1=O	-45%	40µM*	10µM*	35µM*	2%	-5%
CCCCCC(=O)NC(=S)NNC(=O)CC	nt	28µM*	33%	-8%	?	-7%

High-throughput results (PubChem BioAssay)
